A selection: hits, their analogues and other compounds. The true share with any hit is near 6.6%.
BoNT-F LC inh = BoNT/F light chain protease inhibitors, primary screen, biochemical, flow cytometry, MLPCN library; 0.22% of 360,000 active; inhibition, % at 10 µM; Botulinum neurotoxin type F light chain protease (Clostridium botulinum); Multiplex microsphere protease cleavage assay; in the data active = inhibition above about 35%, passing the limit was not always enough; inconclusive = no clear call, values can overlap the other calls; also: plate controls were buffer without enzyme for full effect and enzyme alone for no effect
BoNT-A LC inh2 = BoNT/A light chain protease inhibitors, primary screen, biochemical, flow cytometry, MLPCN library. multiplex microsphere protease substrate cleavage. Botulinum neurotoxin type A light chain protease (Clostridium botulinum A str. ATCC 3502). AID 588499, 2011. inhibition, % at 10 µM. 0.17% of 360,000 active; also: plate controls were buffer without enzyme for full effect and enzyme alone for no effect
FBA Mtb inh = Mtb FBA enzyme inhibitors, primary screen, biochemical, fluorescence, strain H37Rv; Fructose-bisphosphate aldolase (Mycobacterium tuberculosis (strain ATCC 25618 / H37Rv)), …; purified M. tuberculosis FBA, fluorescence read-out; inhibition, % at 1 µM; 2.3% of 360,000 active; AID 588726, 2011; in the data active = inhibition above about 27%;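 also: 0% = vehicle and 100% = reference inhibitor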
Bead autofluor = counter-screen for toxin protease inhibitors: compound fluorescence | compound autofluorescence counterscreen, microsphere flow cytometry; stronger effect = higher value | fluorescence intensity (test concentration not listed) | AID 624483 | 3.1% of 360,000 active; in the data active = fluorescence intensity above about 16000; inconclusive = no clear call, values can overlap the other calls
GDH-TPI inh = GDH-TPI coupling enzyme inhibitors, primary screen, artefact control for M. tuberculosis FBA inhibitor project, biochemical, absorbance, full deck; GDH-TPI coupled enzyme counterscreen, NADH absorbance; inhibition, % at 4.8 µM; 1.2% of 360,000 active; AID 588335, 2011; in the data active = inhibition above about 30%;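 also: 0% = DMSO wells and 100% = wells lacking the enzyme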
Anthrax LF prot = Bacillus anthracis LF protease inhibitors, primary screen, biochemical, multiplex microsphere, MLPCN library | inhibition, % at 10 µM | 0.12% of 360,000 active | AID 588501, 2011 | Lethal factor (Bacillus anthracis), P15917 | multiplex microsphere protease cleavage assay; also: plate controls were buffer without enzyme for full effect and enzyme alone for no effect
Target sequence (P15917 whole entry, looked up): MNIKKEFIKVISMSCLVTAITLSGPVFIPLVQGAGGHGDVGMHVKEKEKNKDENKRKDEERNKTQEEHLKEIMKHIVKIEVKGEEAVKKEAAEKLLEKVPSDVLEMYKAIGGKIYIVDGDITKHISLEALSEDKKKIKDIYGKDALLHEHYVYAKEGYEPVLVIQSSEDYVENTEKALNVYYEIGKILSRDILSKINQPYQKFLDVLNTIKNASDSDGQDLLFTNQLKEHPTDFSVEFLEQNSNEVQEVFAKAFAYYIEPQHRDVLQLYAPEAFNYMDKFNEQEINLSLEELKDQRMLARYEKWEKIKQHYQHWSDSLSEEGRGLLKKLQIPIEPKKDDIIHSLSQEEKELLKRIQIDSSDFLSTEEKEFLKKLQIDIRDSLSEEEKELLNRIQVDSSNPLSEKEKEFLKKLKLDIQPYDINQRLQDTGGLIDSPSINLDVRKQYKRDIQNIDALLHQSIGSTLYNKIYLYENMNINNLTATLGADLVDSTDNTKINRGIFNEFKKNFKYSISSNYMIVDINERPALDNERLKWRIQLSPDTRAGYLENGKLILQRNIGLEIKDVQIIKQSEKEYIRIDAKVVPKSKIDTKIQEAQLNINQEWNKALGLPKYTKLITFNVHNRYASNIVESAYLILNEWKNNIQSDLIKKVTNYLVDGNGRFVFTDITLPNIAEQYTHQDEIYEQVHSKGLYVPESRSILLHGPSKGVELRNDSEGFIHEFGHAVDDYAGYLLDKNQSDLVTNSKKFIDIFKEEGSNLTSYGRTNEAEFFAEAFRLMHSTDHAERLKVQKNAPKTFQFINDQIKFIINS
Starred values were filed as active, the others as inactive; ? = inconclusive; · = no result given; + = active, no number. Rule as the data show it, unless noted: active = inhibition above about 30%; inconclusive = no clear call, values can overlap the other calls; inactive = below that.

SMILES	BoNT-F LC inh	BoNT-A LC inh2	FBA Mtb inh	Bead autofluor	GDH-TPI inh	Anthrax LF prot
Cc1ccc(C(=O)Nc2sc3c(c2C(=O)O)CCCCC3)o1	-1	0	17	3221	21	2
CCOC(=O)Cn1c(C)[n+](C)c2cc(Cl)c(Cl)cc21	-3	0	0	4932	-8	0
Cc1ccc(/C=N/n2c(C)n[nH]c2=S)o1	3	1	-2	22498*	21	0
O=C(NCc1cccs1)c1cccnc1C(=O)O	-3	?	2	17016*	0	-7
O=C(c1ccc(Cl)c(S(=O)(=O)N2CCOCC2)c1)N1CCc2ccccc2C1	4	5	3	6321	8	4
OC[C@@H]1CN(Cc2ccncc2)C[C@H](n2cnc3c(NC4CCCC4)ncnc32)O1	2	0	4	2844	5	5
COC(=O)c1ccc(NC(=O)c2cccc(Cl)c2)o1	-4	-1	1	23122*	8	-3
Cc1ccc2nc(-c3ccc(NS(=O)(=O)c4ccccc4)cc3)sc2c1	-5	0	+	2154	12	-1
CCc1ccc(NC(=S)Nc2ccc(S(=O)(=O)Nc3ncccn3)cc2)cc1	1	-1	4	3590	5	-6
Cc1c(CCC(=O)O)c(=O)oc2cc3oc4c(c3cc12)CCCC4	4	0	5	3373	11	-10
Cc1ccc[n+](-c2[nH]c(=O)sc2/C=N/N=C(\[O-])CCn2c3ccccc3c3ccccc32)c1	?	-1	-4	4027	21	-6
O=C(CCN1C(=O)S/C(=C/c2ccccc2)C1=O)Nc1ccc(O)c(C(=O)O)c1	3	2	-2	4857	42*	-2
COc1ccc(OC)c(C(=O)Nc2ccc3[nH]ccc3c2)c1	3	-1	2	5373	5	-2
CCCn1c(SCC(=O)Nc2cc(C(=O)O)ccc2C)nc2sc3c(c2c1=O)CCC3	-3	0	-1	4175	15	-3
O=C(N/N=C/c1ccc(Cl)cc1Cl)Nc1ccccc1	9	6	-1	20342*	20	-13
CCN(C(=O)COC(=O)c1cccnc1SC)c1c(N)n(Cc2ccccc2)c(=O)[nH]c1=O	-7	4	-1	?	-7	0
COCCCn1c(C(=O)NC2CCCCC2C)cc2c(=O)n3cccc(C)c3nc21 (stereo unspecified)	-1	1	5	4235	-4	-1
Cc1cccc(NC(=O)CSc2nnc(-c3ccc(S(=O)(=O)N4CCOCC4)cc3)n2C)c1	-2	0	-1	16637*	10	-6
COc1ccc(CC(=O)Nc2cc(F)ccc2F)cc1S(=O)(=O)N1CCOCC1	-10	0	3	2861	11	-7
COc1ccc(NC(=O)Nc2cccc3c2O[C@H](CN(C)S(C)(=O)=O)[C@@H](C)CN([C@H](C)CO)C3=O)cc1	-15	-1	4	2954	4	-1
COc1cccc(/C=N/Nc2nc3ccccc3[nH]2)c1O	-9	-1	-4	3950	36*	-7
COc1cccc(NC(=O)CN(C)C(=O)c2ccc(NC(=O)CC3SC(N4CCCC4)=NC3=O)cc2)c1 (stereo unspecified)	1	0	-1	3376	-8	1
Cc1cc(NS(=O)(=O)c2ccc(NC(=O)C(C)Oc3ccc(Cl)cc3)cc2)no1 (stereo unspecified)	20	16	-1	17111*	11	2
COC(=O)c1cc(Br)ccc1-c1ccc(/C=N/n2nnnc2N)o1	1	-1	3	6609	44*	-5
CCN1CCN(CC(=O)c2c(C)n(C)c3ccc(OC)cc23)CC1	3	1	0	?	9	4
SMILES	BoNT-F LC inh	BoNT-A LC inh2	FBA Mtb inh	Bead autofluor	GDH-TPI inh	Anthrax LF prot
COc1ccc(/C=N/NC(=O)c2cccs2)c2ccccc12	?	-5	1	?	32*	-17
Cc1ccc(-c2nc3ncccc3o2)cc1NC(=O)c1ccccc1	·	·	0	·	2	·
O=C(O)c1ccc(-c2ccc(/C=c3/sc4nc5ccccc5n4c3=O)o2)cc1Cl	?	32*	3	7041	-1	133*
COc1ccc(NC(=O)C2c3ccccc3OCC(=O)N2C2CC2)cc1 (stereo unspecified)	4	0	·	5588	·	-3
O=[N+]([O-])c1ccc(O)c(/C=N/Nc2ccccn2)c1	67*	21	-7	2089	38*	7
C[C@@H]1C(c2cccc(Cl)c2)=NN(c2ccc(Br)cc2)[C@H]1C(=O)N1CCOC1=O	-6	1	56*	3637	16	12
CCNC(=S)NNC(=O)c1cc(CC(C)C)nc2ccccc12	1	?	6	22680*	-1	0
CC(C)Oc1ccc(C(=O)N/N=C/c2ccc(-c3ccc(S(=O)(=O)Nc4ncccn4)cc3)o2)cc1	-10	0	31*	3907	50*	-4
COc1ccc(-c2cc(C(F)(F)F)nc(SCC(=O)NCc3ccco3)n2)cc1OC	-7	0	5	2500	31*	2
O=C(CCNS(=O)(=O)c1ccc(Br)cc1)NCc1ccco1	·	·	0	·	3	·
Cc1cc(C)cc(OCCn2nnc3ccccc32)c1	-7	-1	0	3976	8	-8
COCCN1C(=O)C(=O)/C(=C(/O)c2cccc(OC)c2)C1c1ccco1 (stereo unspecified)	-37	-1	-3	3831	35*	-2
CCOC(=O)c1[nH]c(C)c(/C(O)=C2\C(=O)C(=O)N(CCN(C)C)C2c2ccncc2)c1C (stereo unspecified)	7	1	-3	2321	6	3
CC(=O)NC(=S)Nc1ccc(S(=O)(=O)Nc2nc(C)cc(C)n2)cc1	-10	-1	3	3309	1	-4
COc1ccc(-c2nnc(SCC(=O)OC3CCCCC3)o2)cc1OC	5	3	0	19136*	8	-1
O=C(NN=Cc1ccc(N(CCCl)CCCl)cc1)c1cccnc1	-6	-1	-1	3752	38*	-4
O=C(c1sc2ccccc2c1Cl)N1CCN(c2ccccn2)CC1	11	2	-1	5573	1	1
COc1ccc(C(=O)c2ccccc2)c(O)c1	-3	-1	1	23016*	9	-2
CC(=O)Oc1ccc(C(=O)Nc2cc(NC(=O)c3ccc(OC(C)=O)cc3)cc(C(=O)NC(C)(C)C)c2)cc1	-8	1	-1	2392	-4	-1
